The values that follow come from PubChem BioAssay (EPA / NIEHS).

Broadly, the AC50 is the midpoint of the concentration-response curve, whichever way the signal moves.

Molecules are shown by their SMILES. A structure can be active in one record and inactive in another. Active and inactive are the calls of the source. How the source made its calls: active means hit-call score of the fitted dose curve at least 0.9, where 1 is the maximum; inactive means score below 0.9.

Read-out in the assay: Macrophage colony-stimulating factor (MCSF), CSF1 (gene 1435)
Put plainly: BSK_LPS_MCSF: BioMAP Diversity Plus: LPS Assay for Macrophage colony-stimulating factor (MCSF) Biomarker Activity (AID 2283083). The settings on record: primary human HUVEC with PBMC; actives raise or lower the signal. The protocol:
BSK_LPS is a cell-based, multiplexed-readout assay that uses umbilical vein endothelium and peripheral blood mononuclear cells, a human vascular primary cell co-culture, with measurements taken at 24 hours after chemical dosing in a 96-well plate.BSK_LPS_MCSF is an assay component measured in the BSK_LPS assay. It measures M-CSF antibody related to regulation of gene expression using ELISA technology.Data from the assay component BSK_LPS_MCSF was analyzed into 1 assay endpoint. This assay endpoint, BSK_LPS_MCSF, was analyzed with bidirectional fitting relative to DMSO as the negative control and baseline of activity. Using a type of binding reporter, gain or loss-of-signal activity can be used to understand changes in the signaling as they relate to the gene CSF1. Furthermore, this assay endpoint can be referred to as a primary readout, because this assay has produced multiple assay endpoints where this one serves a signaling function. To generalize the intended target to other relatable targets, this assay endpoint is annotated to the cytokine intended target family, where the subfamily is colony stimulating factor.
The levels of cell surface (or secreted, indicated by the prefix "s") biomarker endpoints were measured by ELISA. Overt cytotoxicity to cells in confluent adherent cultures (all systems other than the BT system) was assessed by measuring total protein levels using sulforhodamine B (SRB) staining in parallel cultures at the time of biomarker measurements, indicated as SRB endpoints. For proliferation assays for adherent cell types, individual cell types are cultured at sub-confluence and relative cell numbers quantified by SRB staining at time points optimized for each system (48 h: 3C and CASM3C systems; 72 h: BT and HDF3CGF systems; 96 h: SAg system). SRB was performed by staining cells with 0.1% SRB after fixation with 10% TCA and reading wells at 560 nm.Viability and proliferation of PBMC (T cells) was quantified by Alamar Blue reduction for the SAg and BT systems. For PBMC viability (referred to as PBMC Cytotoxicity within the assay endpoint names), cells were plated (75,000/well in a 96-well plate) and then chemical samples added for 1 h before addition of activators, SEB and TSST-1 (20 ng/mL final concentration each). Cells were incubated for 90 h. Then, Alamar Blue (20 uL/well) (Invitrogen, Cat DAL1100) was added for 6 h, and the plates were read with a fluorescence microplate reader at 546/580 nm (excitation/emission). For PBMC proliferation, cells were plated and activated as above but incubated for only 16 h prior to addition of Alamar Blue. Plates were read after 6 h.
As to `CO[C@@H]1[C@H](OC(=O)NC(=O)CCl)CC[C@]2(CO2)[C@H]1[C@@]1(C)O[C@@H]1CC=C(C)C`, the AC50 is 3.16 µM (active).
As to `ClC1=C(Cl)[C@]2(Cl)[C@H]3[C@H]([C@@H]4C=C[C@H]3C4)[C@@]1(Cl)C2(Cl)Cl`, the AC50 was 31.6 µM (active).
For the compound `Oc1ccccc1Cl`, the outcome was inactive.
In the case of `CS(=O)(=O)NC(=O)c1cc(Oc2ccc(C(F)(F)F)cc2Cl)ccc1[N+](=O)[O-]`, the result was inactive.
As to `CCOC(=O)[C@]1(c2ccccc2)Oc2ccccc2[C@@H]1N`, the result was inactive.
Consider `OCCCBr`, for which the result was inactive.
As to `CC(C)(O)c1cnn2c(-c3ccc(F)c(-c4c(F)cccc4C#N)c3)cnc2n1`, the AC50 was 20 µM (active).
Turning to `[O-][Cl+]O`, the result was inactive.
Take `COC(=O)Nc1nc2ccccc2[nH]1`: the AC50 was 7.04 µM (active).
For the compound `N#CC(Br)(Br)C(N)=O`, the result was inactive.
Consider `O=C1CCCO1`, for which the outcome was inactive.
Same read-out and setting: as for `CCCSC(=O)N(CCC)CCC`, the entry is “inactive”.
For the compound `C[C@]12C=CC3=C4CCC(=O)C=C4CC[C@H]3[C@@H]1CC[C@@H]2O`, the AC50 is 9.08 µM (active).
Take `O=C(Nc1ccccc1)c1ccccc1I`: the outcome was inactive.
Turning to `O=[N+]([O-])C(Br)(CO)CO`, the AC50 was 28.9 µM (active).
With `ClC1=C(Cl)C2(Cl)C3C(Cl)C=CC3C1(Cl)C2(Cl)Cl` (stereo not given), the AC50 was 29.5 µM (active).
Consider `COP(=S)(OC)SCN1C(=O)c2ccccc2C1=O`, for which the outcome was inactive.
In the case of `CC(C)(OOC(C)(C)c1ccccc1)c1ccccc1`, the AC50 is 32.5 µM (active).
Turning to `c1ccc(NNc2ccccc2)cc1`, the outcome was inactive.
As to `Cc1ccc(N=C=O)cc1N=C=O`, the outcome was inactive.
On to `Clc1ccc(C(c2ccc(Cl)cc2)C(Cl)(Cl)Cl)cc1`, for which the AC50 is 19.5 µM (active).
For the compound `CC(C)N(Cc1ccccc1)C(=O)C(C)(C)C`, the outcome was inactive.
On to `CCN(CC)CCO`, for which the outcome was inactive.
Take `O=Cc1ccco1`: the result was inactive.
In the case of `CCCCCCCCCCCCCN1CC(C)OC(C)C1` (stereo not given), the result was inactive.
Consider `Clc1ccccc1Cl`, for which the outcome was inactive.
As to `CCC(C)c1ccc(O)cc1` (stereo not given), the outcome was inactive.
As to `O=C(Oc1ccc(Br)cc1)N1CCN2CCC1CC2`, the result was inactive.
For the compound `Cc1ccc(N)c(N)c1`, the AC50 is 11.5 µM (active).
`CCCCCOC(=O)c1ccccc1C(=O)OCCCCC`: the concentration at half-maximal activity (AC50) is 26.5 µM (active).
Consider `CCNS(=O)(=O)C(F)(F)C(F)(F)C(F)(F)C(F)(F)C(F)(F)C(F)(F)C(F)(F)C(F)(F)F`, for which the outcome was inactive and the AC50 was 49 µM (active).
In the case of `CN(C)C(=O)Nc1ccc(Cl)cc1`, the outcome was inactive.
Regarding `CCC12COCN1COC2`, the outcome was inactive.
Regarding `[As]#[In]`, the result was inactive.
Take `c1ccc(C2CO2)cc1` (stereo not given): the outcome was inactive.
Consider `CCOc1cccc(C2(N3CCN(c4ccccc4)CC3)CCC(C)CC2)c1` (stereo not given), for which the outcome was inactive.
As for `Nc1ccc([N+](=O)[O-])cc1`, the result was inactive.
Turning to `Cc1ccc([N+](=O)[O-])cc1`, the result was inactive.
`CN(C)c1ccccc1`: the result was inactive.
